Test results published in PubChem BioAssay (NCATS).
Values joined by “and” are separate entries in the source; they are usually repeats but may differ in a detail not shown here. Equal entries are not always repeated. Active and inactive are the calls of the source. Calls come from the whole dose curve; as a rule, active = well fitted activation curve with a large enough effect; inconclusive = small, poorly fitted or top-dose-only effect; inactive = flat fitted curve, though single readings scatter.

Each molecule was assayed against Peroxisome proliferator-activated receptor alpha (Homo sapiens) (UniProt Q07869) (assay: qHTS assay for small molecule agonists of the peroxisome proliferator-activated receptor alpha (PPARalpha) signaling pathway (AID 651778; for max response: % of control where 0% means no effect)). Settings: PathHunter PPARalpha complementation, chemiluminescence, 6 h; max response: hits give high values.
Excerpt: National Center for Advancing Translational Sciences [NCATS]
NIH Chemical Genomics Center [NCGC]
U.S. Environmental Protection Agency [EPA]
National Institutes of Environmental Health Sciences [NIEHS]
National Toxicology Program [NTP]
The Peroxisome proliferator-activated receptors (PPARs) are lipid-activated transcription factors of the nuclear receptor superfamily with three distinct subtypes (alpha, garmma and beta/delta). All these subtypes heterodimerize with retinoid X receptor and have different physiological functions. PPARalpha is highly expressed in tissues with high rates of mitochondrial fatty acid oxidation, such as liver, heart, muscle, kidney and cells of the arterial wall. PPARalpha is a major regulator of lipid metabolism and energy homeostasis.
A cell based assay was used to identify activators of PPARalpha. The assay detects binding of a ligand to PPARalpha leading to its activation, translocation and complementation thus forming a functional enzyme capable of hydrolyzing the substrate molecule and generating chemiluminescent signal.
2,000 cells in 6 uL/well were dispensed into white wall/solid bottom 1536-well plates using a Multidrop Combi (Thermo Scientific) dispenser. After incubation 37 C and 5% CO2 overnight, 23 nL compound or DMSO only were transferred by a pin tool. The plates were incubated for 6 hr at 37 C and 5% CO2. 3 ul PathHunter detection reagent (Discoverx) was then added to each well and following 60 min incubation at room temperature, chemiluminescence was quantified on a ViewLux CCD-based plate reader.
Potency is the fitted concentration of half-maximal effect.

Chain of Peroxisome proliferator-activated receptor alpha (Homo sapiens) (Q07869 whole entry, looked up): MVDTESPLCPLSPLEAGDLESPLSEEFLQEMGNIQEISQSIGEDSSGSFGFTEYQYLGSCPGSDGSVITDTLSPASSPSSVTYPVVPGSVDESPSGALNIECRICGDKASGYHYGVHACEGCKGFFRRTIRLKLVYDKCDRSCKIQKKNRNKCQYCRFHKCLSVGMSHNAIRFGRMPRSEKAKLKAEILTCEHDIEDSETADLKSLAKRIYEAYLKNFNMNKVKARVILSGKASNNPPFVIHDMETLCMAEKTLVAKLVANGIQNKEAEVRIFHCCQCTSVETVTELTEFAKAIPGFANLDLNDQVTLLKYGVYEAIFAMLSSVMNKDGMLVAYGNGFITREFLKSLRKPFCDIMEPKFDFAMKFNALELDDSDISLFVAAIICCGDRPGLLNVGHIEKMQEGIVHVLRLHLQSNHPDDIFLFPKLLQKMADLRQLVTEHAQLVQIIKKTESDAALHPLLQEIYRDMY

Compound	max response	Potency
CCC[CH2][Sn]([CH2]CCC)[CH2]CCC	1.41% (inactive)	–
CCOc1cc(C(C)(C)C)ccc1C1COC(c2c(F)cccc2F)=N1 (stereo not given)	6.72% (inactive)	–
Fc1ccc(Oc2ccnc3cc(Cl)cc(Cl)c23)cc1	3.62% (inactive)	–
CCCC1COC(Cn2cncn2)(c2ccc(Cl)cc2Cl)O1 (stereo not given)	-0.724% (inactive) and -0.169% (inactive)	–
N#CCNC(=O)c1cnccc1C(F)(F)F	-0.401% (inactive)	–
C[C@@H]1CC[C@@]2(OC1)O[C@H]1[C@@H](O)[C@H]3[C@@H]4CC[C@H]5C[C@@H](O[C@@H]6O[C@H](CO)[C@H](O[C@@H]7O[C@H](CO)[C@@H](O)[C@H](O[C@@H]8OC[C@@H](O)[C@H](O)[C@H]8O)[C@H]7O[C@@H]7O[C@H](CO)[C@@H](O)[C@H](O[C@@H]8O[C@H](CO)[C@@H](O)[C@H](O)[C@H]8O)[C@H]7O)[C@H](O)[C@H]6O)[C@H](O)C[C@]5(C)[C@H]4CC[C@]3(C)[C@H]1[C@@H]2C	-5.72% (inactive)	–
CCNc1nc(Cl)nc(NC(C)(C)C)n1	0.909% (inactive)	–
N#Cc1c(Cl)c(Cl)c(Cl)c(C#N)c1Cl	-3.28% (inactive)	–
COP(=O)(OC)O/C(C)=C/C(=O)N(C)C	-1.78% (inactive)	–
Oc1ccc(C(c2ccc(O)cc2)(C(F)(F)F)C(F)(F)F)cc1	-3.57% (inactive)	–
CC(C)(C)C(O)/C(=C\c1ccc(Cl)cc1Cl)n1cncn1 (stereo not given)	1.97% (inactive)	–
CNC(=O)O/N=C(\C)SC	-0.714% (inactive)	–
CCOP(=S)(OCC)OC(Cl)C(Cl)(Cl)Cl (stereo not given)	-1.33% (inactive)	–
COc1ccc(-c2ccccc2)cc1NNC(=O)OC(C)C	-0.526% (inactive)	–
CC(C)(C)C(=O)[C@@H](Oc1ccc(Cl)cc1)n1cncn1	-2.73% (inactive)	–
C=CC(=O)OCC(CC)(COC(=O)C=C)COC(=O)C=C	-1.24% (inactive)	–
O=C(O)C(F)(F)C(F)(F)C(F)(F)C(F)(F)C(F)(F)C(F)(F)C(F)(F)C(F)(F)C(F)(F)F	-0.9% (inactive) and 3.39% (inactive)	–
CCOC(=O)C(C)OC(=O)c1cc(Oc2ccc(C(F)(F)F)cc2Cl)ccc1[N+](=O)[O-] (stereo not given)	–	35.5 µM (active)
CC(C)N(C(=O)SCC(Cl)=C(Cl)Cl)C(C)C	22.8% (inactive)	–
[Ga]#[As]	-1.03% (inactive)	–

Compound	max response	Potency
C=C(C)C(=O)OCC(CC)CCCC (stereo not given)	5.11% (inactive)	–
COP(=O)(OC)Oc1ccc([N+](=O)[O-])cc1	-5.35% (inactive)	–
CN/C(=N/[N+](=O)[O-])NCC1CCOC1 (stereo not given)	-0.384% (inactive)	–
COC(=O)N(C(=O)N1COC2(C(=O)OC)Cc3cc(Cl)ccc3C2=N1)c1ccc(OC(F)(F)F)cc1 (stereo not given)	-1.75% (inactive)	–
CC(C)CC(C)Nc1ccc(Nc2ccccc2)cc1 (stereo not given)	-7.88% (inactive)	–
C/C(=N\NC(=O)Nc1cc(F)cc(F)c1)c1ncccc1C(=O)O	0.136% (inactive) and -0.453% (inactive)	–
CCC[CH2][Sn]([Cl])([Cl])[CH2]CCC	-2.73% (inactive)	–
O=[N+]([O-])c1cc(C(F)(F)F)cc([N+](=O)[O-])c1Cl	-4.28% (inactive)	–
Nc1cccc(Cl)c1Cl	-3.86% (inactive)	–
c1ccc2cc3c(cc2c1)-c1cccc2cccc-3c12	13.7% (inactive) and 0.159% (inactive)	–
CCOP(=S)(Oc1cnc(C(C)(C)C)nc1)OC(C)C (stereo not given)	-0.258% (inactive)	–
CC(C)C(C(=O)OC(C#N)c1cccc(Oc2ccccc2)c1)c1ccc(Cl)cc1 (stereo not given)	0.669% (inactive)	–
N#CC(CCc1ccc(Cl)cc1)(Cn1cncn1)c1ccccc1 (stereo not given)	-0.149% (inactive)	–
COc1cc(OC)nc(Sc2cccc(Cl)c2C(=O)O)n1	-1.08% (inactive)	–
CCOP(=O)(OCC)SCSCC	-4.89% (inactive)	–
CC1COC(Cn2cncn2)(c2ccc(Oc3ccc(Cl)cc3)cc2Cl)O1 (stereo not given)	6.01% (inactive)	–
COc1nc(C)nc(NC(=O)NS(=O)(=O)c2ccccc2CCC(F)(F)F)n1	-1.05% (inactive)	–
O=P(O)(O)CN(CP(=O)(O)O)CP(=O)(O)O	4.68% (inactive)	–
CCC[CH2][Sn](=[O])[CH2]CCC	-3.37% (inactive)	–
CC(C)Oc1cc(-n2nc(C(C)(C)C)oc2=O)c(Cl)cc1Cl	0.863% (inactive)	–
